Results filed as inconclusive are left out. Active and inactive are the calls of the source. Rule for the calls: active = hit-call score of the fitted dose curve at least 0.9, where 1 is the maximum; inconclusive = response in the unintended direction; inactive = score below 0.9.
Biological target: rat Constitutive Nitric Oxide Synthase (CNOS), Nos1 (gene 24598) (UniProt P29476)
Assay: NVS_ENZ_rCNOS: NovaScreen (NVS) Enzymatic Assay for rat Constitutive Nitric Oxide Synthase (CNOS) (AID 2283236)
Summary of the method: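 Single 25 uM duplicate screen, then concentration series to 50 uM for chemicals meeting threshold. Rat brain membrane-derived CNOS activity detected radiometrically by filtration and scintillation counting, 1 h after compound addition; DMSO as baseline.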

Sequence of rat Constitutive Nitric Oxide Synthase (CNOS), Nos1 (gene 24598) (P29476 whole entry, looked up): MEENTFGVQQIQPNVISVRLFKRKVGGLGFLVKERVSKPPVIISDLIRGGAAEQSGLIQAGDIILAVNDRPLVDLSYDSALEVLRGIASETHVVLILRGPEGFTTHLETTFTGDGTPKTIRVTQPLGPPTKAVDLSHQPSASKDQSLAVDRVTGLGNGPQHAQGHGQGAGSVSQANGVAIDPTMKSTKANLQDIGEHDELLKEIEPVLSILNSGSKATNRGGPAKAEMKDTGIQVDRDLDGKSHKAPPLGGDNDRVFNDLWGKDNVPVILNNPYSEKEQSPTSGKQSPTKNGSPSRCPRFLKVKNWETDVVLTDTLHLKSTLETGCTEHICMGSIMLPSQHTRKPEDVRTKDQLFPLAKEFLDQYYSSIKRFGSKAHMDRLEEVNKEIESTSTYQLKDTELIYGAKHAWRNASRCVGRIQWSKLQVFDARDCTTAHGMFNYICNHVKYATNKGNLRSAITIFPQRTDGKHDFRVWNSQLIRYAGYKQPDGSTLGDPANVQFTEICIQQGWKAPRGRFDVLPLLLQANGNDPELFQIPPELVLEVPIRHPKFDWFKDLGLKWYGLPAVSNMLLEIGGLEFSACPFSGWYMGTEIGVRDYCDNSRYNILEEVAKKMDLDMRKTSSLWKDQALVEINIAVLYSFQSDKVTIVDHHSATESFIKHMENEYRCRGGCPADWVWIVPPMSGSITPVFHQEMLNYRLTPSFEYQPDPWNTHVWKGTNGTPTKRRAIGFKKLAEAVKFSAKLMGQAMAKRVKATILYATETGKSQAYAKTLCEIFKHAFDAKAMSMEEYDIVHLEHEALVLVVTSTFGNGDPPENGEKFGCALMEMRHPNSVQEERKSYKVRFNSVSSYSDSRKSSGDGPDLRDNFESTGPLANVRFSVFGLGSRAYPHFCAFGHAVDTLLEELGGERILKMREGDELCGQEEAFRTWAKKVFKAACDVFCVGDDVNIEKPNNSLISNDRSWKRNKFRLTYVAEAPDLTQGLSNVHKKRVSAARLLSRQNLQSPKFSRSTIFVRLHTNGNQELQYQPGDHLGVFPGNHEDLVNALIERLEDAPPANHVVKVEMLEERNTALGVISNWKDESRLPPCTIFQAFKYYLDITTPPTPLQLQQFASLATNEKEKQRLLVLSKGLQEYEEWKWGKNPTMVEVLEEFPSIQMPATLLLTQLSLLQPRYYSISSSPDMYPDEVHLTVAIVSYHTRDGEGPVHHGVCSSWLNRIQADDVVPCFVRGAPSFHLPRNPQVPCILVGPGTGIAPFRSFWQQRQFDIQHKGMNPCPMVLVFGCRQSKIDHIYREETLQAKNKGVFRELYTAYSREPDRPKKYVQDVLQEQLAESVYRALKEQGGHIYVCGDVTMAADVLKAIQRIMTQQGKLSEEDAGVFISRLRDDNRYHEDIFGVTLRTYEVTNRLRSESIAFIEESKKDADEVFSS

| Structure (SMILES) | outcome | AC50 |
| --- | --- | --- |
| COP(=O)(NC(C)=O)SC (stereo unspecified) | inactive | – |
| Nc1c(Cl)cc([N+](=O)[O-])cc1Cl | inactive | – |
| CC(C)[C@H](C(=O)O[C@H](C#N)c1cccc(Oc2ccccc2)c1)c1ccc(Cl)cc1 | inactive | – |
| CCCCSP(=O)(SCCCC)SCCCC | – | 6.6 µM (active) |
| CCCCN(CC)c1c([N+](=O)[O-])cc(C(F)(F)F)cc1[N+](=O)[O-] | inactive | – |
| CN(C)[C@@H]1C(=O)C(C(N)=O)=C(O)[C@@]2(O)C(=O)C3=C(O)c4c(O)cccc4[C@@](C)(O)[C@H]3[C@H](O)[C@@H]12 | – | 5.33 µM (active) |

System: rat Monoamine Oxidase, MAO-A, Peripheral (MAOAP), gene 29253
Assay: NVS_ENZ_rMAOAP: NovaScreen (NVS) Enzymatic Assay for rat Monoamine Oxidase, MAO-A, Peripheral (MAOAP) (AID 2283237)
Summary of the method: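 Scintillation counting tracked MAO-A activity in a cell-free rat liver mitochondrial membrane prep, read 1.17 hours after compound addition. Single-point duplicate testing at 25 uM preceded concentration-response follow-up; activity was fitted relative to DMSO.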

| Structure (SMILES) | AC50 | outcome |
| --- | --- | --- |
| CN(C)C(=O)Nc1cccc(C(F)(F)F)c1 | 25 µM (active) | – |
| C[Si](Cn1cncn1)(c1ccc(F)cc1)c1ccc(F)cc1 | 25 µM (active) | – |
| Nc1c(Cl)cc([N+](=O)[O-])cc1Cl | 18 µM (active) | – |
| CC[C@H](C)[C@H]1O[C@]2(C=C[C@@H]1C)C[C@@H]1C[C@@H](C/C=C(\C)[C@@H](O[C@H]3C[C@H](OC)[C@@H](O[C@H]4C[C@H](OC)[C@@H](NC)[C@H](C)O4)[C@H](C)O3)[C@@H](C)/C=C/C=C3\CO[C@@H]4[C@H](O)C(C)=C[C@@H](C(=O)O1)[C@]34O)O2 | – | inactive |
| CCC(=O)Nc1ccc(Cl)c(Cl)c1 | 6.9 µM (active) | – |

— PubChem BioAssay (EPA / NIEHS)
